Assay results: PubChem BioAssay AID686970 (National Center for Advancing Translational Sciences (NCATS), 2013)
The whole screen tested about 360,000 compounds, of which about 6,000 (1.7%) were called active. Not shown: some 8% with an inconclusive outcome. The call rests on the fitted dose curve; in most records, active means well fitted cell-killing curve with a large enough effect; inconclusive means small, poorly fitted or top-dose-only effect, or effect the other way; inactive means flat fitted curve, though single readings scatter. The sample as a whole holds a higher share of actives than the screen did.

test: qHTS for induction of synthetic lethality in tumor cells producing 2HG: qHTS for the HT-1080-NT fibrosarcoma cell line; conditions: HT-1080-NT fibrosarcoma viability, CellTiter-Glo ATP luminescence, 48 h; series mostly up to 46.1 µM; activity, negative = less viability: at the top concentration;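 further: NT is the 2HG producing partner of a matched IDH1 knockdown line; nearly all actives have a fitted effect of over 55% in size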;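 on activity, negative = less viability: 0% = DMSO-treated cells and -100% = media-only wells without cells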
Method in brief: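 Luminescent CellTiter-Glo readout after 48 hours of compound exposure at 37 degrees C defined viability of HT-1080-NT cells. Activity was normalized to DMSO wells and cell-free media wells; concentration-response curves were fitted and assigned curve classes.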
Potency means the concentration at half of the fitted maximal effect.

SMILES	activity, negative = less viability	Potency
Cc1onc(-c2ccccc2)c1-c1nnc(COC(=O)c2ccc(N(C)C)cc2)o1	-9.65% (inactive)	–
CC(=O)Nc1ccc(C=CC(=O)c2ccc([N+](=O)[O-])cc2)cc1	7.09% (inactive)	–
N#Cc1c(NC(=O)C2CCCO2)sc2c1CCCCC2 (configuration not stated)	-5.07% (inactive)	–
CN(Cc1c(F)cccc1Cl)C(=O)COC(=O)Cn1cnc2ccccc2c1=O	1.04% (inactive)	–
O=C(Nc1ccc(S(=O)(=O)Nc2ccccn2)cc1)c1ccccc1	-0.939% (inactive)	–
Cc1cn([C@H]2C[C@H](O)[C@@H](/C=C/C(=O)NCCCc3ccccc3)O2)c(=O)[nH]c1=O	-2.92% (inactive)	–
CC(=O)NN=C(C)c1ccc(NC(=O)C2CC2)cc1	-2.35% (inactive)	–
COc1ccccc1N1CCN(C(=O)c2ccc(Cl)c(S(=O)(=O)N3CCCC3)c2)CC1	-8.72% (inactive)	–
O=C(c1ccccc1)N1CCN(c2cc(-c3ccccc3)nc3cc(-c4cccc(Cl)c4)nn23)CC1	3.77% (inactive)	–
COc1ccc(C(=O)OCC(=O)Nc2cc(C)on2)cc1F	6.13% (inactive)	–
CCOC(=O)N1C(=O)C[C@](Sc2ccc(C)cc2)(C(=O)OC)[C@H]1c1ccccc1	0.0371% (inactive)	–
CN1OC[C@@H]2CN[C@H](c3ccc(-c4ccccc4)cc3)C[C@@H]21	-11.5% (inactive)	–
CC(C)(C)c1ccc(/C=C/C(=O)Nc2ncccn2)cc1	-10.7% (inactive)	–
N#Cc1c(-c2cccs2)nc(SCC(=O)c2ccc(Br)cc2)[nH]c1=O	-17.9% (inactive)	–
O=C(NCCOc1ccccc1)N1[C@H]2CC[C@@H]1C=C(c1ccc(F)cc1OCc1ccccc1)C2	-28.7% (inactive)	–
Nc1nc2c(Br)ccc(Br)c2cc1C(=O)NCCc1ccccc1	0.0286% (inactive)	–
CCn1c(COc2c(C)cccc2C)nnc1SCc1nc2ccccc2c(=O)[nH]1	0.882% (inactive)	–
COc1ccc(CNC(=O)Cc2ccc(-c3ccccc3)cc2)cc1OC	–	14.6 µM (active)
O=C(Nc1ccc2c(c1)[C@@H]1C[C@@H](CC(=O)N3CCCCC3)O[C@@H](CO)[C@@H]1O2)NC1CCCCC1	-11% (inactive)	–
COC(=O)[C@@]1(Sc2ccc(C)cc2)CC(=O)N(c2cccc(SC)c2)[C@@H]1c1ccccc1	-37.1% (inactive)	–
COC(=O)c1sc(-c2ccc(C(C)(C)C)cc2)cc1NC(=O)/C=C/C(=O)O	–	11.6 µM (active)
Cc1cc([N+](=O)[O-])c(-c2ccc(/C=N/n3cnnc3)o2)cc1Cl	–	10 µM (active)
COc1cccc(C(=O)Nc2ccc3nc4n(c(=O)c3c2)CCCCC4)c1	0.489% (inactive)	–
COc1ccc(Cl)cc1NC(=O)CN(C)C(=O)c1cn(-c2ccccc2)nc1-c1cccs1	2.6% (inactive)	–
CC1=C(C(=O)N(C(C)C)C(C)C)CC(CC(=O)NCC2CCCCC2)C(=O)N1Cc1ccccc1 (configuration not stated)	1.17% (inactive)	–

SMILES	activity, negative = less viability	Potency
CCCCc1nnc(NC(=O)CS(=O)(=O)Cc2ccccc2)s1	9.31% (inactive)	–
O=C(Nc1ccc(Cl)cc1)C1Cc2c(-c3ccc4c(c3)OCO4)ccnc2O1 (configuration not stated)	-26.5% (inactive)	–
CCCCNC(=O)c1nc(C2CCN(S(=O)(=O)c3ccc(F)c(F)c3)CC2)oc1-c1cccc(C(F)(F)F)c1	20.6% (inactive)	–
COc1ccc(Nc2cc(=O)oc3ccccc23)cc1	–	7.31 µM (active)
CN(Cc1ccccc1)C(=O)[C@@H]1CCCN1C(=O)[C@@H]1CCCN1C(=O)c1c(F)cccc1F	24.6% (inactive)	–
COc1ccc(CC(NC(C)=O)C(=O)NC2CCN(C(=O)c3ccc(OC)c(OC)c3)CC2)cc1OC (configuration not stated)	8.35% (inactive)	–
CN(C)CCN(C(=O)CN1C(=O)c2ccccc2C1=O)c1nc2cc3c(cc2s1)OCCO3	6.71% (inactive)	–
CCOC(=O)[C@]12CCCC=C1N(Cc1ccc(Cl)cc1Cl)C(=O)[C@H](CC(=O)N1CCCCC1)C2	14.2% (inactive)	–
COc1ccc(CCNC(=S)NC(=O)/C=C/c2ccc(C)cc2)cc1OC	–	6.31 µM (active)
Cc1noc(C)c1-c1ccc(C(=O)NCc2ccncc2)c2occc12	-13.6% (inactive)	–
CCCCCc1c(C)nc(N2CCN(Cc3ccc4c(c3)OCO4)CC2)[nH]c1=O	2.77% (inactive)	–
Cc1cccc(NC(=O)c2nc(S(=O)(=O)Cc3ccccc3)ncc2Cl)c1	–	6.51 µM (active)
NS(=O)(=O)c1ccc(NC(=O)CSc2nnc3c(n2)[nH]c2ccccc23)cc1	-10.4% (inactive)	–
Cc1cccc(C)c1NC(=O)CNC(=O)c1ccc(N2CCOCC2)c([N+](=O)[O-])c1	-0.0226% (inactive)	–
COc1ccc(Nc2cc(C)nc(-n3nc(C)cc3C)n2)cc1	–	1.12 µM (active)
COc1cc(OC)cc(C(=O)N[C@H](C(=O)Nc2nc3ccccc3[nH]2)C(C)C)c1	–	1.16 µM (active)
Nc1ncnc2c1ncn2[C@@H]1O[C@H](CNC(=O)[C@H](N)Cc2cccnc2)[C@@H](O)[C@H]1O	19.8% (inactive)	–
C[C@@H]1CN([C@@H](C)CO)C(=O)CCCn2nncc2CO[C@H]1CN(C)Cc1ccc(C(F)(F)F)cc1	17.2% (inactive)	–
O=C(CSCc1ccccc1)Nc1ccccc1	19.4% (inactive)	–
Cc1onc(-c2c(Cl)cccc2Cl)c1C(=O)c1c[nH]c(C(=O)NC2CC2)c1	-5.57% (inactive)	–
O=c1[nH]c(N2CCN(Cc3ccc4c(c3)OCO4)CC2)nc2c1CCCC2	15.1% (inactive)	–
CCCCC[C@@H]1C=C(C(=O)OCC)[C@H](c2ccccc2)N1S(=O)(=O)c1ccc(C)cc1	-18.3% (inactive)	–
COc1cc(C=NC2CCCCC2)ccc1O	11.8% (inactive)	–
COc1ccc([C@H]2C[C@@H](n3cc(COC(=O)c4ccccc4)nn3)[C@H](O)CN2C(=O)c2cccs2)cc1	-16.2% (inactive)	–
O=C(NN=Cc1ccc2c(c1)CCC2)c1ccccc1O	0.557% (inactive)	–

SMILES	activity, negative = less viability	Potency
O=C(NC1C2CC3CC(C2)CC1C3)c1ccc(N2CCNCC2)c([N+](=O)[O-])c1 (configuration not stated)	20.4% (inactive)	–
CCCC(O)(CCC)C(=O)NN(C(=O)CCl)c1cccc(C)c1	–	6.51 µM (active)
COc1ccc(C(=O)N[C@H](C(=O)NCc2ccccc2)C(C)C)cc1	8.29% (inactive)	–
Cc1nc2c(OCc3ccc(Cl)cc3)cccn2c1N(C)Cc1cccs1	–	16.4 µM (active)
COCCNC(=O)c1ccc(Cn2c(SCC(=O)NCC3CCCO3)nc3ccc(Br)cc3c2=O)cc1 (configuration not stated)	-9.16% (inactive)	–
COc1ccc(C(C)(C)C)cc1NC(=O)CN(C)C1=NS(=O)(=O)c2ccccc21	-2.56% (inactive)	–
CC(C)(C(=O)N1CCC1(C)C(=O)NS(=O)(=O)c1ccc(Br)cc1)c1ccccc1 (configuration not stated)	5.63% (inactive)	–
COc1ccc(-c2ccc(C(=O)NCCN3CCOCC3)c3occc23)c(C)c1	–	16.4 µM (active)
Cc1ccccc1NC(=O)Cc1nc(COC(=O)c2ccc(C(F)(F)F)cc2)cs1	-8.34% (inactive)	–
Cn1c(=N)n(CC(O)c2ccccc2)c2ccccc21 (configuration not stated)	-3.88% (inactive)	–
CCN1CCN(CCNC(=O)c2ccc(/C=C3/Sc4ccccc4N(Cc4cccc(C)c4)C3=O)cc2)CC1	–	23.1 µM (active)
CC1(C(=O)Nc2ccc3c(c2)OCCO3)CSCC(=O)N1CCOc1ccccc1 (configuration not stated)	-1.2% (inactive)	–
CCOC(=O)C1(C)CCCN(C(=O)c2ccc(N(C)C)cc2)C1 (configuration not stated)	24.7% (inactive)	–
Cc1c(CN2CCC(CO)(CCOc3ccccc3)CC2)[nH]c2ccc(Cl)cc12	–	25.9 µM (active)
COc1ccc(S(=O)(=O)/N=C2\C=C(NS(=O)(=O)c3ccccc3)C(=O)c3ccccc32)cc1	–	18.4 µM (active)
O=C(OC12CC3CC(CC(C3)C1)C2)c1ccc(NCc2cc(O)ccc2O)cc1	–	14.6 µM (active)
O=C1C(=O)N(CC2COc3ccccc3O2)c2ccccc21 (configuration not stated)	-5.04% (inactive)	–
Cc1ccc(S(=O)(=O)N2C[C@H]3n4c(=O)ccc(=O)n4C[C@H](OC(=O)NC4CCCC4)[C@@]3(O)C2)cc1	-27.2% (inactive)	–
CCOC(=O)c1ccccc1OC(=O)Oc1ccccc1C(=O)OCC	-20.1% (inactive)	–
COc1ccc(COC[C@H](CC(C)C)N2CCN(C(=O)c3cccc(C(F)(F)F)c3)CCC2=O)cc1	-27.2% (inactive)	–
CC1(C(=O)NS(=O)(=O)c2cccs2)CCN1C(=O)Cc1ccc(-c2ccccc2)cc1 (configuration not stated)	0.809% (inactive)	–
CCCCCCN1CCN(C2CN(Cc3cn(CCCCCC)nn3)S(=O)(=O)C2)CC1 (configuration not stated)	-28.1% (inactive)	–
Cn1c(=N)n(CC(O)c2cccs2)c2ccccc21 (configuration not stated)	0.74% (inactive)	–
COc1ccc(C(O)c2nc(-c3ccc4c(c3)OCO4)cs2)cc1 (configuration not stated)	4.1% (inactive)	–
COc1cc(C#Cc2ccc3cc(CCCO)oc(=O)c3c2)cc(OC)c1	–	4.61 µM (active)

SMILES	activity, negative = less viability	Potency
COc1cc(C(=O)OCCCN2CCOCC2)cc(OC)c1OC	12.7% (inactive)	–
CCOC(=O)c1cc(NC(=O)c2cccnc2)ccn1	0.14% (inactive)	–
COc1ccc(NC(=O)COC(=O)C2COc3ccccc3O2)cc1 (configuration not stated)	6.35% (inactive)	–
CSc1nc(N(C)NC(=O)c2cccc(C)c2)c2ccccc2n1	–	0.13 µM (active)
CCCCCn1c(=O)[nH]c2cc(C(=O)NCCCN3CCCCC3C)ccc2c1=O (configuration not stated)	–	23.1 µM (active)
COc1cc(/C=N/NC(=O)c2cc(-c3ccccc3C)nc3ccccc23)cc(OC)c1O	-6.84% (inactive)	–
CC(C)CNC(=O)C1(C)CCCN1C(=O)CSc1ccccc1 (configuration not stated)	20.3% (inactive)	–
CCCCCCNC(=O)O[C@]12C[C@@H](C(=O)OC)[C@@H](C(=O)OC)C[C@@]1(O)CN(S(=O)(=O)c1ccc(C)cc1)C2	-0.467% (inactive)	–
COc1ccc(NS(=O)(=O)c2ccc(N3CCOCC3)c(NC(=O)/C=C/C(=O)O)c2)cc1	10.2% (inactive)	–
Cn1c(=O)c2c(ncn2CCc2ccccc2)n(C)c1=O	10.3% (inactive)	–
COc1ccc(CNC(=O)c2nnn(CC(=O)Nc3cc(C)cc(C)c3)c2N)cc1	1.9% (inactive)	–
Cc1sc2nc(-c3ccccc3F)oc(=O)c2c1C	1.74% (inactive)	–
CCc1noc(C)c1C(=O)OCC(=O)c1ccc(NC(=O)CC(C)C)cc1	1.43% (inactive)	–
CCCCc1ccc(S(=O)(=O)NC(=O)C2(C)CCN2C(=O)c2ccccc2)cc1 (configuration not stated)	8.41% (inactive)	–
COc1cccc(CNC(=O)CN2C(=O)NC(Cc3ccccc3)(c3ccccc3)C2=O)c1 (configuration not stated)	4.29% (inactive)	–
O=C(NCc1ccc(F)cc1F)[C@@H]1CCCN1C(=O)[C@@H]1CCCN1C(=O)c1cccc(Cl)c1	10.8% (inactive)	–
CCc1nc2ccc(C(=O)Nc3ccc(OC)c(OC)c3)cn2c1N(C)C(=O)c1cccc(OC)c1	21.7% (inactive)	–
COc1ccc(C(C(=O)NC2CCCCC2)N(C(=O)CCl)c2ccccc2Cl)cc1 (configuration not stated)	–	18.4 µM (active)
COc1ccc(C(C(=O)NCc2ccccc2)n2c(=O)c(-c3ccccc3)nc3ccccc32)cc1 (configuration not stated)	-16.2% (inactive)	–
CCc1nnc(NC(=O)c2ccc(S(=O)(=O)NC3CCCCC3)cc2)s1	–	6.31 µM (active)
Cc1cc(Nc2ccc(C)c(C)c2)n2ncnc2n1	-4.68% (inactive)	–
CCCCCCCCCCOC(=O)Cn1c(COc2cccc(OC)c2)[n+](C)c2ccccc21	-11.3% (inactive)	–
